Source: PubChem BioAssay (National Center for Advancing Translational Sciences (NCATS))
Most compounds without a hit are left out; they make up all but 10% or so of the library.
FLuc inh – Firefly luciferase inhibition profiling of diverse chemical library using quantitative high-throughput screening | 76,000 compounds, 2.5% hits | Luciferin 4-monooxygenase (Photinus pyralis), P08659 | purified P. pyralis luciferase, luminescence, biochemical | Potency, µM (titrated, usually from 115 µM), actives largely listed as inhibitors; further: on the % scale 0 is the no-effect control and ±100 the full control effect; nearly all actives have a fitted effect of over 65% in size
Target sequence (P08659 whole entry, looked up): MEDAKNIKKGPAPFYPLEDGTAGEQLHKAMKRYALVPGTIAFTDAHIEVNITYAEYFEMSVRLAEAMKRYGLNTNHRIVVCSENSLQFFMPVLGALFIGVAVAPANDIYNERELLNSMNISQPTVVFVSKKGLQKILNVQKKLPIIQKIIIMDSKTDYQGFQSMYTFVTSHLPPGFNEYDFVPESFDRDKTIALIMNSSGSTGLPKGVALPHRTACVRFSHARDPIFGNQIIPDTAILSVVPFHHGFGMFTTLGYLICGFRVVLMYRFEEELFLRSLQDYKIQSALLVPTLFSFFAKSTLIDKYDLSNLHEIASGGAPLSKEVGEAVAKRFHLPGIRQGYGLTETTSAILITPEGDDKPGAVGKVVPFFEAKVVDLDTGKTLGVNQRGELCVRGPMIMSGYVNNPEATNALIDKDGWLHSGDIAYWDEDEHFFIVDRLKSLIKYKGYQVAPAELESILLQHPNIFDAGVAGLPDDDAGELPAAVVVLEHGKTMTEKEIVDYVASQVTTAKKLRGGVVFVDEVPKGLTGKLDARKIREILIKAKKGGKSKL
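Luminescence read by CCD imaging after purified firefly luciferase (10nM final) was added to substrate buffer holding 10uM D-luciferin and 10uM ATP, pH 7.5, pre-dosed with compound.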
HEK cytotox – Cytotoxic Profiling in HEK 293 Cell Line of Diverse Libraries Using Quantitative High-Throughput Screening; HEK 293 viability, ATP luminescence (CellTiter-Glo), 48-72 h; Potency, µM (top dose mostly 115 µM), for inactives: top-dose activity change, negative = cytotoxicity, hits mostly inhibitors; 94,000 compounds, 6.6% hits; further: on the % scale 0 is the no-effect control and ±100 the full control effect; nearly all actives have a fitted effect of over 60% in size
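HEK 293 cells at 250 cells/well were exposed to compounds by pintool transfer for 48 or 72 hr at 37 degree Celsius, 5% CO2. Viability was read as ATP-coupled luminescence with CellTiter-Glo after 10 min at room temperature.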
GPT2 inhibitor – Primary qHTS assay for inhibitors of Glutamate pyruvate transaminase 2 (GPT2) | Alanine aminotransferase 2 (Homo sapiens), Q8TD30 | Recombinant GPT2, coupled pyruvate oxidase/HRP Amplex Red fluorescence | Potency, µM (series often up to 57.7 µM), without a hit: at the highest dose activity change, negative = inhibition, hits mostly inhibitors | 100,000 compounds, 0.25% hits; further: on the % scale 0 is the no-effect control and ±100 the full control effect; nearly all actives have a fitted effect of over 60% in size
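Inhibition is scored from Amplex Red fluorescence generated when pyruvate oxidase and HRP act on pyruvate released by GPT2. Reactions contain 10ng/uL enzyme, 250uM a-KG and 2mM L-alanine and run 30 min at room temperature.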
NIH3T3 tox – Cytotoxic Profiling in NIH 3T3 Cell Line of Diverse Libraries Using Quantitative High-Throughput Screening. NIH 3T3 viability, CellTiter-Glo ATP luminescence, 48-72 h. Potency, µM (highest dose often 96.7 µM), without a hit: at the top dose activity change, negative = cytotoxicity, usual class: inhibitors. 94,000 compounds, 4.3% hits. AID 1345082, 2018; further: on the % scale 0 is the no-effect control and ±100 the full control effect; nearly all actives have a fitted effect of over 55% in size
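Luminescent ATP readout (CellTiter-Glo, 10 min RT) after 48 or 72 hr compound exposure of NIH 3T3 cells seeded at 400 cells/well in 1536-well format; quantitative HTS.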
NPR1 antag – Natriuretic polypeptide receptor (hNpr1) antagonism - Primary qHTS. Atrial natriuretic peptide receptor 1 (Homo sapiens), P16066. HEK293 hNpr1 GloSensor cGMP, ANP-stimulated luminescence. Potency, µM (highest dose often 46.3 µM), for the others: at the highest dose activity change, negative = inhibition, usual class: inhibitors. 76,000 compounds, 1.6% hits. AID 1347048, 2019; calls by dose curve; further: on the % scale 0 is the no-effect control and ±100 the full control effect; nearly all actives have a fitted effect of over 60% in size
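Compound pre-incubated 30 min at room temperature on GloSensor-loaded HEK293 cells stably carrying hNpr1 and the pGS-40F cGMP biosensor. Stimulation uses hNppA at 0.1 nM final; luminescence is taken at baseline and 20 min post-agonist.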
Npr1 antag conf – Natriuretic polypeptide receptor (hNpr1) antagonism - Confirmation | shares compounds with NPR1 antag | HEK293 hNpr1 cGMP GloSensor luminescence, ANP-stimulated | Potency, µM (top dose mostly 57.6 µM), for inactives: at the highest dose activity change, negative = inhibition, actives largely listed as inhibitors | 1,400 compounds, 76% hits; calls by dose curve; further: nearly all actives have a fitted effect of over 70% in size
Npr2 selectivity – Natriuretic polypeptide receptor (hNpr2) antagonism - Subtype selectivity assay; shares compounds with NPR1 antag; HEK293 hNpr2 GloSensor cGMP luminescence, CNP-stimulated; Potency, µM (series often up to 57.6 µM), inactives show top-dose activity change, negative = inhibition, most hits filed as inhibitors; 1,400 compounds, 67% hits; AID 1347046, 2019; calls by dose curve; further: nearly all actives have a fitted effect of over 70% in size
FLuc inh counter – Natriuretic polypeptide receptor (hNpr1) antagonism - Confirmation firefly luciferase (FLuc) inhibition counterscreen; 1,400 compounds, 0.7% hits; Potency, µM (top dose mostly 57.6 µM), for inactives: at the highest dose activity change, negative = inhibition, most hits filed as inhibitors; purified FLuc enzyme, luminescence, Km substrate; shares compounds with NPR1 antag; AID 1347047, 2019; further: 0% is about no effect
GloSensor ctrl – Natriuretic polypeptide receptor (hNpr1) antagonism - Counterscreen GloSensor control cell line; shares compounds with NPR1 antag; HEK293 GloSensor cGMP, SNP-stimulated, luminescence; Potency, µM (titrated, usually from 57.6 µM), inactives show at the highest dose activity change, negative = inhibition, hits mostly inhibitors; 1,400 compounds, 69% hits; calls by dose curve; further: on the % scale 0 is the no-effect control and ±100 the full control effect; nearly all actives have a fitted effect of over 70% in size
* = called active by the depositor; i = inactive; ? = inconclusive; . = no result shown; [ ] = another dose, or the depositor's remark. Unless noted, the call rests on the fitted dose curve; in most records, active means well fitted curve in the direction sought with a large enough effect; inconclusive means small, poorly fitted or top-dose-only effect, or another doubt; inactive means no such curve, though single readings can be large; an effect the other way counts as inactive or inconclusive. Potency means the concentration at half of the fitted maximal effect.

SMILES	FLuc inh	HEK cytotox	GPT2 inhibitor	NIH3T3 tox	NPR1 antag	Npr1 antag conf	Npr2 selectivity	FLuc inh counter	GloSensor ctrl
CC1=NS(=O)(=O)N(C)C=C1C(=O)OCc1nc(-c2cccc(Cl)c2)no1	i	?	i	-18.9%	14.1µM*	21.7µM*	?	0.1%	?
CCNC[C@H]1O[C@H](Cc2cc(-c3ccc(F)cc3)on2)CC[C@@H]1O	?	?	-1.6%[88.5 µM]	?	?	?	-20.9%[86.2 µM]	-25.7%[86.2 µM]	?
CC1=C[C@@H](CNS(=O)(=O)c2ccc(C#N)cc2)[C@H](C(C)C)C[C@H]1Cc1nnc(-c2ccncc2)o1	i	?	-6.1%	?	-18.8%	.	.	.	.
O=C(CCCc1c[nH]c2ccccc12)N1CCC(c2noc(COc3ccc(F)cc3)n2)CC1	i	?	-11.2%	?	11.2µM*	21.7µM*	24.3µM*	3.2%	17.2µM*
COc1ccc(Nc2ccnc(N3CCC(C(=O)N4CCOCC4)CC3)n2)cc1	.	-29.7%	?	-25.1%	.	.	.	.	.
CCc1nnc2ccc(NCc3ccccc3)nn12	i	?	i	?	7.7%	.	.	.	.
COc1cccc(C(=O)NC2CCN(c3cc(-c4ccc(Cl)cc4)[nH]n3)CC2)c1	i	-22.0%	i	-5.2%	-23.1%	.	.	.	.
Cc1nn(-c2ccc(F)cc2)c(C)c1[C@@H]1C=C[C@@H](NC(=O)CC(C)(C)CC(=O)O)C1	i	-24.2%[172 µM]	3.8%[88.5 µM]	?	-10.4%[70.6 µM]	.	.	.	.
O=S(=O)(c1ccccc1)N1CCCC(c2nc(CCOCC3CCCC3)no2)C1 (centres undefined)	i	?	2.8%	-25.6%	-21.9%	?	?	0.0%	?
O=C(Nc1ccccc1)N1CC(Oc2ccc(-c3noc(-c4ccncc4)n3)cc2)C1	i	?	i	-24.8%	11.2µM*	6.11µM*	8.62µM*	-1.2%	6.11µM*
Oc1cc(-c2cccc(Cl)c2)cc2c1OCCN(Cc1noc(C3CC3)n1)C2	i	?	?	?	-3.1%	.	.	.	.
COc1ccc(C2Cn3nnc(C(=O)N4CCN(C(=O)CCc5ccccc5)CC4)c3CO2)cc1 (centres undefined)	i	?	-4.8%	-26.9%	?	24.3µM*	?	1.7%	21.7µM*
COc1ccc(-c2noc(CC3CCN(C(=O)c4ccccc4C)CC3)n2)cc1	i	?	-20.2%	?	10µM*	15.3µM*	17.2µM*	3.1%	12.2µM*
COc1ccc(C2(C(=O)N3CCC4(CC3)C(OC)CN4c3cccc(F)c3)CC2)cc1 (centres undefined)	i	44.7µM*	i	?	11.2µM*	?	13.7µM*	2.0%	-22.6%
NC(=O)c1nnn([C@H]2C[C@H]3C(=O)N4CC[C@H](NC(=O)c5cccs5)[C@H]4C(=O)N3C2)c1C(N)=O	i	i	-18.2%	-3.7%	3.0%	.	.	.	.
CC1=C[C@@H](CN2CCN(c3ncccn3)CC2)[C@H](C(C)C)C[C@H]1Cc1nnc(-c2ccccc2F)o1	i	31.6µM*	1.0%	39.8µM*	-21.2%	?	?	-2.4%	27.3µM*
COc1cc(NC(=O)c2cc3n(n2)CC(c2ccc(Br)cc2)OC3)cc(OC)c1OC (centres undefined)	i	?	-6.9%	?	?	?	-24.6%	-2.9%	-19.2%
Cc1noc([C@@H]2CN(Cc3ccccc3F)C[C@H]2CO)n1	i	-9.7%	2.8%	-1.9%	-0.5%	.	.	.	.
CN(C)CCCOCC1(C)COc2ccc(C(=O)N3CCOCC3)cc2N1 (centres undefined)	i	4.3%[172 µM]	-20.2%[88.5 µM]	?	-0.6%[70.6 µM]	.	.	.	.
Cn1c(Cn2ccnc2)nnc1C1CCCN(C(=O)Cc2ccccc2F)C1 (centres undefined)	i	0.6%	-8.9%	-0.1%	10.4%	.	.	.	.
O=C(NC1CCCC1)c1ccc(CN2C(=O)NC3(CCS(=O)(=O)CC3)C2=O)cc1	i	-0.7%	i	i	-2.2%	.	.	.	.
COCCCNC(=O)c1ccc2c(c1)n(Cc1ccc(OC)cc1)c(=O)c1ccnn12	i	?	i	?	7.6%	.	.	.	.
OC1CC(c2cc(N3CCC(CCn4cccn4)CC3)ncn2)C1 (centres undefined)	i	?	i	?	7.94µM*	13.7µM*	12.2µM*	0.5%	9.68µM*
CCCc1cc(CN(C)c2nc(CCN)nc3sc(C)c(C)c23)[nH]n1	i	35.5µM*	1.0%	?	-24.4%	-25.4%	?	5.6%	2.4%
Cc1nc2c(c(-c3ccc(O)cc3)n1)CN(Cc1cccc3ccccc13)CC2	i	?	-13.6%	?	-16.4%	-21.5%	-12.7%[86.2 µM]	-1.3%[86.2 µM]	i
Cn1nc(C(=O)NC2CCN(C(=O)N3CC4CC(C3)[C@H]3CCCC(=O)N3C4)CC2)c2ccccc21 (some centres undefined)	i	-3.8%	i	-1.6%	0.6%	.	.	.	.
CNC(=O)[C@@H]1C[C@H](Oc2ccccc2)CN1C(=O)c1cc(C)n(C)n1	i	?	-19.2%	-6.8%	-5.1%	.	.	.	.
Cc1ccc2c(c1)nc1n2[C@@H](CNS(=O)(=O)Cc2ccccc2)COC1	i	?	-5.5%[88.5 µM]	?	22.4µM*	35.3µM*	35.3µM*	-1.0%[86.2 µM]	28µM*
